Here are results for 11 compounds from PubChem BioAssay.

The source made the active and inactive calls. Unless noted, the rule behind the calls is not given here.

Assay [1] can be described thus: P. berghei load reduction in hepatocytes – cell-based, HepG2, luciferase luminescence, HepG2 viability, primary screen (AID 624349; in the data active = parasite load remaining mostly below about 12%, no sharp cut-off; inactive = mostly above about 10%;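 note: 100% = mean of DMSO negative control wells on the same plate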). The note with it: P. berghei liver stage in HepG2, luciferase luminescence, concentration not given here; parasite load remaining: stronger effect = lower value; viability: measured here: HepG2 viability without parasites.
Assay [2] can be described thus: viability loss with induced miR-34 in A549 – imaging, A549 dox-inducible miR-34, nuclei and caspase counts, primary screen (AID 1347080;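 active = compounds whose cell count with miR-34 switched on is under 0.7 times the count with it off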). The note with it: A549 miR-34 inducible, Hoechst nuclei count, 48 h.
A short description of assay [3]: compounds altering HSF1 focus formation in cells – imaging, Selleck Cancer Library (AID 1347162; in the data active = plate-normalised HSF1 focus index below about 0.46). Conditions: human cells, HSF1 nuclear foci imaging, at 10 µM; SSMD: measured here: HSF1 foci SSMD mean; cell count: measured here: cell number; plate-normalised HSF1 focus index: stronger effect = lower value.
A short description of assay [4]: MELAS cybrid and Rieske KO viability enhancers – cell-based, MELAS cybrids, Rieske KO mouse fibroblasts, CellTiter-Glo, primary screen (AID 1508586;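 active = mean z-score across replicates of 1.96 or higher in either the MELAS or the Rieske mutant cell line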;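 note: z relative to plate mean and SD of compound and empty wells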). Conditions: low glucose.
Assay [5] can be described thus: galactose survival enhancers in mitochondrial complex I cybrids – cell-based, galactose medium, ATP luminescence, primary screen (AID 1645843;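 active = z-score of at least 1.8 in each of two replicates, scored against plate mean and spread of sample wells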;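 note: positive z means more ATP and so rescue of galactose-driven cybrid death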). Conditions: complex I mutant cybrid cells, 72 h, stronger effect = higher value.
A short description of assay [6]: blockers of cellular phospholipid synthesis – cell-based, LOPAC library, screen 4, primary screen (AID 1347384). The note with it: animal cells, phospholipid biosynthesis inhibition screen; at 10 µM.
A short description of assay [7]: compounds altering viability of human ES cells (AID 493140).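 Note: cells exposed to compounds for four days before counting.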 The note with it: human embryonic stem cell survival screen; stronger effect = higher value.
Assay [8] in a line: chitosan synthesis blockers in C. neoformans – flow cytometry, Cibacron Brilliant Red staining (AID 1347148).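 Note: compound exposure lasted three days at 37 degrees C.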 The note with it: Cryptococcus neoformans chitosan, stronger effect = lower value; at 10 µM unless noted. In general terms: Flow cytometry measures light scatter and fluorescence of single cells or particles in a stream.
For assay [9], the system named is Hepatitis C virus NS3 helicase. Nature of the assay: blockers of NS3h binding to ssDNA – biochemical, fluorescence polarization, LOPAC1280 library, primary screen (AID 687035; in the data active = inhibition above about 37%). Conditions: Purified HCV NS3 helicase, Cy5-dT15 ssDNA binding fluorescence polarization; stronger effect = higher value; concentration not given here. A general note: Fluorescence polarisation rises when a labelled molecule tumbles more slowly, as on binding a larger partner.

Assay [10] can be described thus: compounds altering Cy5-DNA-NS3h complex signal – biochemical, LOPAC1280, artefact control for HCV NS3 helicase inhibitor project (AID 687037). The note with it: Cy5-DNA-NS3h complex fluorescence interference counterscreen. A general note: Counterscreens check selectivity or assay interference.
For assay [11], the target named is NAD(+) hydrolase SARM1 (Homo sapiens) (UniProt Q6SZW1). Nature of the assay: blocking NAD cleavage by SARM1 SAM-TIR – cell lysate, NAD-Glo luminescence (AID 1508614;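 active = compound whose remaining NAD level is above about 45 nM, limit read from the data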;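 note: higher remaining NAD means stronger inhibition of SARM1 NADase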). Conditions: SAM-TIR HEK293T lysate NADase, at 1 µM, stronger effect = higher value.
Sequence of NAD(+) hydrolase SARM1 (Homo sapiens) (Q6SZW1 whole entry, looked up): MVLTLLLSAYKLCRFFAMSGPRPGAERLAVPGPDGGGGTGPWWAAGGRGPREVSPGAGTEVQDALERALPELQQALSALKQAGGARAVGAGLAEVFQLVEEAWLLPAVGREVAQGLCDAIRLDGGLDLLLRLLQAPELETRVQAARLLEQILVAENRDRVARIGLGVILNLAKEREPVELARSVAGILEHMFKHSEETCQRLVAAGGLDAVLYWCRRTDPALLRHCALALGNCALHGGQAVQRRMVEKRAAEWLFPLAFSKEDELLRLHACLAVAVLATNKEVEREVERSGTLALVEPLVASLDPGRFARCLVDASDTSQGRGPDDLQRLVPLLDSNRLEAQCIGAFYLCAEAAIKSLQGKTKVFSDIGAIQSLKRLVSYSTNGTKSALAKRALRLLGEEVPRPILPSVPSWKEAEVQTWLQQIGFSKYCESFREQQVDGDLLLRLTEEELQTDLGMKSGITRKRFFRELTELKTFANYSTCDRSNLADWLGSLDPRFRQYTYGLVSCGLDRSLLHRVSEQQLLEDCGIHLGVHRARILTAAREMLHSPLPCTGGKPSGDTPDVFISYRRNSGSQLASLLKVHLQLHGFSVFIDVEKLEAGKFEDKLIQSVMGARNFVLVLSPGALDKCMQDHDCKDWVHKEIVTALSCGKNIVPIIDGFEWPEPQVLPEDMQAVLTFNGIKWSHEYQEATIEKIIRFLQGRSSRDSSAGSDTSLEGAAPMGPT
Where [12] appears, read: stronger effect = lower value, cell number ratio, induced over uninduced.
[13] abbreviates: measured here: relative caspase fold change +Dox/-Dox.
Where [14] appears, read: measured here: total cells with miR-34 induction, stronger effect = lower value.
Setting [15] is: measured here: total cells without miR-34 induction.
The mark [16] stands for this setting: MELAS cybrid survival, CellTiter-Glo 48 h, stronger effect = higher value.
[17] abbreviates: Rieske KO mouse fibroblast survival, CellTiter-Glo 72 h.

A word on the viability: it is a read-out of living cells in per cent, often relative to untreated cells. For the compound `N[C@@H]1CCCC[C@H]1N.O=C(O)C(=O)O.[Pt]`, the parasite load remaining in [1] is 182% (inactive). For the same compound, the viability in assay [1] stood at 134%. Besides, the fold change was 0.972 (inactive) in assay [2] (setting [12]) and 1.18 in assay [2] (setting [13]). Also, the figures for the cell count in [2] (setting [14]), in assay [2] (setting [15]) and in assay [3] were 4570, 4710 and 7520, respectively. This compound yielded an SSMD in [3] of 1.36. Also, the plate-normalised HSF1 focus index in [3] was 1.09 (inactive). Further, the z-score was 0.335 (inactive) in assay [4] (setting [16]), -0.474 in assay [4] (setting [17]) and 1.01 (inactive) in assay [5].
Take `O=C(CCSCc1ccco1)NNC(=O)N1Cc2ccccc2Oc2ccc(Cl)cc21`: the fold change in assay [2] (setting [12]) was 0.969 (inactive); in [2] (setting [13]), 0.669. In addition, the cell count in assay [2] (setting [14]) worked out at 7850; in [2] (setting [15]) it was 8100. The outcome in [6] was inactive. For the same compound, in assay [5], the z-score was 1.58 (inactive).
Turning to `CCCCC[C@H](O)/C=C/C=C\CCCCCCCC(=O)O`, the survival in [7] is 87.8 (inactive). Besides, the fold change was 0.929 (inactive) in assay [2] (setting [12]) and 1.14 in assay [2] (setting [13]). Also, the cell count came to 5740 in [2] (setting [14]) and 6180 in assay [2] (setting [15]). The fold fluorescence in assay [8] was 6.42 [at 1 µM] (inactive).
On to `COc1ccc(/C=C/c2nc(NCCCN(C)C)c3ccccc3n2)cc1`, for which the fold change in assay [2] (setting [12]) is 1.02 (inactive); in assay [2] (setting [13]), 1.21. The figures for the cell count in [2] (setting [14]) and in assay [2] (setting [15]) were 1330 and 1300, respectively. Further, the compound was called inactive in [6]. Besides, the z-score in assay [5] was -1.21 (inactive).
As a reminder, the inhibition is the drop in the measured response relative to a control, in per cent. Regarding `CCOC(=O)[C@H](CCc1ccccc1)N[C@@H](C)C(=O)N1[C@H](C(=O)O)C[C@H]2CCCC[C@@H]21`, in [9], the inhibition is -4% (inactive). The fluorescence ratio (interference) in [10] is 1 (inactive). For the same compound, the fold change was 1.13 (inactive) in [2] (setting [12]) and 0.831 in assay [2] (setting [13]). Moreover, the cell count in [2] (setting [14]) turned out to be 11100; in [2] (setting [15]), 9850. Further, the result in assay [6] was inactive. Further, in [11], the remaining NAD was 10 nM (inactive). For the same compound, in assay [5], the z-score is 0.51 (inactive).
As to `C=CC(=O)N1CCCC(n2nc(-c3ccc(Oc4ccccc4)cc3)c3c(N)ncnc32)C1` (configuration not stated), the fold change is 0.863 (inactive) in assay [2] (setting [12]) and 0.762 in [2] (setting [13]). Besides, the values for the cell count in [2] (setting [14]), in assay [2] (setting [15]) and in assay [3] were 7670, 8890 and 7290, respectively. For the same compound, the SSMD in assay [3] was determined as 2.74. In addition, the plate-normalised HSF1 focus index in [3] was 1.17 (inactive). For the same compound, the z-score in assay [4] (setting [16]) is -0.153 (inactive); in assay [4] (setting [17]) it was -0.517.
As for `CN(CCCOc1ccc(Cc2ccccc2)cc1)CCC(=O)O`, the fold change in assay [2] (setting [12]) is 0.994 (inactive); in [2] (setting [13]), 1.84. Moreover, the cell count in assay [2] (setting [14]) worked out at 9930; in assay [2] (setting [15]), 9990. Besides, the outcome in assay [6] was inactive. Further, the z-score in assay [5] is 0.275 (inactive).
Take `CN(C)CC(O)Cn1c2ccc(Br)cc2c2cc(Br)ccc21` (configuration not stated): the figures for the fold change in assay [2] (setting [12]) and in assay [2] (setting [13]) were 0.735 (inactive) and 1.58, respectively. Besides, the values for the cell count in assay [2] (setting [14]) and in [2] (setting [15]) were 200 and 272, respectively. Also, the compound was classed as inactive in assay [6].
As to `CCCCC[C@H](O)/C=C/C=C\C=C\C=C\[C@@H](O)[C@@H](O)CCCC(=O)O`, the survival in [7] was 89.1 (inactive). For the same compound, the fold change in [2] (setting [12]) is 0.912 (inactive); in [2] (setting [13]), 1.26. Further, the results for the cell count in assay [2] (setting [14]) and in assay [2] (setting [15]) were 5670 and 6220, respectively. Besides, the fold fluorescence in assay [8] is 4.45 [at 1 µM] (inactive).
For `CO[C@H]1O[C@@H]2O[C@]3(C)CC[C@@H]4[C@@H](C)CC[C@H]([C@H]1C)[C@]24OO3`, the fold change in assay [2] (setting [12]) was 0.984 (inactive); in [2] (setting [13]), 1.93. In addition, the cell count amounted to 9680 in [2] (setting [14]) and 9830 in [2] (setting [15]). In addition, the compound was called inactive in assay [6]. In addition, in assay [5], the z-score is -0.71 (inactive).
As for `COCCOc1cc2ncnc(Cl)c2cc1OCCOC`, the fold change was 1.03 (inactive) in [2] (setting [12]) and 1.13 in assay [2] (setting [13]). For the same compound, the values for the cell count in assay [2] (setting [14]) and in assay [2] (setting [15]) were 9200 and 8960, respectively. Also, the outcome in assay [6] was inactive. Besides, the z-score in assay [5] was -0.675 (inactive).
